# From ChEMBL document CHEMBL1157539, “Thousands of chemical starting points for antimalarial lead identification” (Nature, 2010)
# Tested on: Plasmodium falciparum
# Assay: GSK_TCMDC: Inhibition of Plasmodium falciparum 3D7 in whole red blood cells, using parasite LDH activity as an index of growth. Test compounds present at 2uM
# Assay type: functional
row,SMILES,Inhibition [%]
1,Cc1ccc(NC(=O)c2ccc(NCCCN3CC(C)CC(C)C3)c([N+](=O)[O-])c2)cc1F (stereo not drawn),100
2,COc1cccc2cc(C(=O)N[C@@H](CC(C)C)C(=O)N[C@H](/C=N/N3C(=O)CN(Cc4ccccc4)C3=O)CCc3ccccc3)oc12,85
3,Cc1cccc2sc(N(CCCn3ccnc3)C(=O)C=Cc3cccs3)nc12.Cl,91
4,Cc1[nH]c2ccc(-c3ccc(N(C)C)cc3)cc2c(=O)c1Cl,97
5,COc1cccc2cc(C(=O)N[C@@H](CC(C)C)C(=O)N[C@H](C=NN3CCCC3=O)Cc3ccccc3)oc12,96
6,CN(C)CCNC(=O)c1csc(Nc2ccc(Cl)c(Cl)c2)n1,100
7,O=C(N[C@H]1CCN(Cc2ccc(OCCN3CCNCC3)c(Cl)c2)C1)c1ccc(Cl)c(Cl)c1.O=C(O)C(F)(F)F,100
8,Cc1cc(NC(=O)CCN2CCN(c3cccc(Cl)c3Cl)CC2)ccc1N1CCN(C(C)C)CC1.Cl,99
9,CCOc1ccc(-c2nonc2NC(=O)c2cccc(Cl)c2)cc1OCC,100
10,COc1ccc(CNCc2ccccc2)cc1-c1ccc(S(=O)(=O)NCCN2CCCC2)cc1.O=C(O)C(F)(F)F,96
11,COc1ccc2c(c1)CC1CN(CCCCNC(=O)c3ccc(NC(=O)c4cc(Cl)cc(Cl)c4)cc3)CCN1C2 (stereo not drawn),100
12,CCOC(=O)N1CCC(NC(=O)c2ccc(C(C)(C)C)cc2OC)CC1,88
13,CCCCn1c(SC(C)C)nc2c(c1=O)C1(CCCCC1)Cc1ccccc1-2,99
